Measured values reported in ChEMBL document CHEMBL4808148, “HDAC6 screening dataset using tau-based substrate in an enzymatic assay yields selective inhibitors and activators” (2021).
Hit rate of the full screen: of about 5,600 compounds, about 390 (7%) showed an effect of 50% or more. Shown is part of a subset that was picked to be rich in strong results.

Assays:
[1] = molecular target: T1, Protein deacetylase HDAC6 (Homo sapiens) (UniProt Q9UBN7); settings: at 10 µM
T1 sequence (whole entry): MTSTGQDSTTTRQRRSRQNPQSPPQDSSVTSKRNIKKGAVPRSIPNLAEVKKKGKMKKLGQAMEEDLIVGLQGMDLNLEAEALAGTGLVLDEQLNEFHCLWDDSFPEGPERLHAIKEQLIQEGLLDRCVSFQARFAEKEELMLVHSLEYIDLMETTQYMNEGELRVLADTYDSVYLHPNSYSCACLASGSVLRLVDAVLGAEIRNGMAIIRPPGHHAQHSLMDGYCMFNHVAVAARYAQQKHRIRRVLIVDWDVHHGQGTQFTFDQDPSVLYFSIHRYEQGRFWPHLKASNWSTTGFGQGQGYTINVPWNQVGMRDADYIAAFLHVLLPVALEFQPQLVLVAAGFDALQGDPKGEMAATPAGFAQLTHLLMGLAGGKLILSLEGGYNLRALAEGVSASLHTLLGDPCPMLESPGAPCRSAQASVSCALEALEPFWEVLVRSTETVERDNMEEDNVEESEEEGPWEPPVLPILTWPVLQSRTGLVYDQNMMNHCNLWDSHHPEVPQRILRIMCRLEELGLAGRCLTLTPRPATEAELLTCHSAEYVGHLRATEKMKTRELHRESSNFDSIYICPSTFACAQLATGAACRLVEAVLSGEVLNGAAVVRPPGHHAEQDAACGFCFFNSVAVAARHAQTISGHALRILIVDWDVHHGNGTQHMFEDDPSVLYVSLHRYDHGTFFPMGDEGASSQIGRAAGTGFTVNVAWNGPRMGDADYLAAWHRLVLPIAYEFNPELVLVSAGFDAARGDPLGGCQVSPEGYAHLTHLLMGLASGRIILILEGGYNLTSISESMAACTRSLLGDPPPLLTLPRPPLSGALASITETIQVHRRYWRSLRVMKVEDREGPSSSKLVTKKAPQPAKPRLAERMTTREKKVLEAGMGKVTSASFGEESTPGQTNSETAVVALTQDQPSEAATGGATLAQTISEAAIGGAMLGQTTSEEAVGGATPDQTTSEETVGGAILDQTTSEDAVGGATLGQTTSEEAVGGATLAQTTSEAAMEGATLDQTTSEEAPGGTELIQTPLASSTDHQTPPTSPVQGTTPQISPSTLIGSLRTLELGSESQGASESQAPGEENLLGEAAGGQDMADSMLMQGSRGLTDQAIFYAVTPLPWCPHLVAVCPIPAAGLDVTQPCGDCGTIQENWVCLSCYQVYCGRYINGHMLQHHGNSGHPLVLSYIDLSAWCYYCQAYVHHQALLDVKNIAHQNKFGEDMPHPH

[2] = molecular target: Protein deacetylase HDAC6 (Homo sapiens) (UniProt Q9UBN7); settings: at 10 µM; remark: listed apart in the source

Compound	inhibition [1] [%]	inhibition [2] [%]
O=C(O)c1cc(O)c2c3nc4ccccc4oc-3cc(=O)c2n1	5.48	
CCC/C=C1\OC(=O)C2=C1CCC=C2	39.5	
N=C(Nc1ccc(I)cc1)NC1C2CC3CC(C2)CC1C3 (stereo not drawn)	1.97	
O=C(N/N=C/c1ccccc1O)c1ccccc1O	98.6	
CCOC(=O)COc1ccc2c(=O)cc(-c3ccccc3)oc2c1	46.4	
C[N+]1(CCCCC[N+]2(C)CCCC2)CCCC1	1.14	
CCOc1cc2ncc(C#N)c(Nc3ccc(OCc4cccc(F)c4)c(Cl)c3)c2cc1NC(=O)/C=C/CN(C)C	-4.4	
CNCC(=O)O	15.9	
C=C1/C(=C\C=C2/CCC[C@]3(C)[C@@H]([C@H](C)CCCC(C)C)CC[C@@H]23)C[C@@H](O)C[C@@H]1O	-2.44	
CNCc1ccc(C)c(NC(=O)c2ccc(Nc3nc(-c4ccccc4)c4ccccc4n3)cc2)c1	-7.66	
COC(=O)c1ccc(O)cc1	16.3	
CC(C)(C)c1cc(C(=O)/C(C#N)=N/Nc2cccc(Cl)c2)no1	58.9	
COCC(O)Cn1ccnc1[N+](=O)[O-] (stereo not drawn)	2.38	
O=c1c(-c2ccc(O)cc2)coc2cc(O)ccc12	101	
CCOc1ccccc1OCC1CNCCO1 (stereo not drawn)	-0.93	
CCCC(=O)Nc1ccc(OCC(O)CNC(C)C)c(C(C)=O)c1 (stereo not drawn)	-5.99	
EUK 134, CHEMBL5308416		33.1
COc1ccc(C(=O)/C(Cc2cc(OC)c(OC)c(OC)c2)=C(\C(=O)O)c2ccc3c(c2)OCO3)cc1	26.5	
C=C1/C(=C\C=C2/CCC[C@]3(C)[C@@H]([C@H](C)/C=C/[C@@H](O)C4CC4)CC[C@@H]23)C[C@@H](O)C[C@@H]1O	1.78	
CN(C)Cc1c(C(=O)NCCOc2ccc(C(=O)NO)cc2)oc2ccccc12	102	
S=C(NCCc1ccccn1)Nc1ccc(Br)cn1	8.48	
N#Cc1cccc(-c2nc(-c3cccnc3)no2)c1	19.8	

Compound	inhibition [1] [%]	inhibition [2] [%]
NS(=O)(=O)C#Cc1ccccc1	-0.7	
COC1CCN(c2cccc(-c3cc(NC(C)=O)nc(-n4nc(C)cc4C)n3)n2)CC1	20.5	
CCCc1c(OCC(O)COc2ccc3c(=O)cc(C(=O)O)oc3c2CCC)ccc(C(C)=O)c1O (stereo not drawn)	22.7	
O=C(c1ccccc1)c1ccc2n1CCC2C(=O)O (stereo not drawn)	66.7	
Cc1ccc(-c2csc3ncnc(SCCC(=O)O)c23)cc1	22.2	
C[C@H]1CN(C[C@H](Cc2ccccc2)C(=O)NCC(=O)O)CC[C@@]1(C)c1cccc(O)c1	72.7	
COc1cc(O)c2c(c1)C(=O)c1cc(C)cc(O)c1C2=O	24.3	
O=C(CN1C2=NCCN2c2ccccc21)c1ccc(-c2ccccc2)cc1	11.4	
O=C(O)[C@@H]1C[C@@H](O)CN1	16.1	
N#Cc1ncccn1	-1.21	
CN1CCN(c2ccc(Nc3ncc4cc(C#N)c(=O)n(C5CCCC5)c4n3)cc2)CC1	-8.66	
Cn1cc(-c2cnc3ccc4ccc(CS(=O)(=O)NCc5ccccn5)cc4c(=O)c3c2)cn1	-2.81	
N=C(N)S/C=C\C(=O)O	6.84	
Cc1cc(NC(=O)Nc2ccc(N(C)C)cc2)c2cc(F)cc(F)c2n1	9.39	
CC(C)[C@H](C(=O)Nc1ccc(C(=O)NO)cc1)c1ccccc1	101	
CC[C@@H]1CN2C(=O)N(C)c3nc(-c4ccccc4)[nH]c3C2=N1	-3.85	
Oc1cccc(O)c1	1.38	
CCNC(=O)/C=C/c1cccc(Br)c1	54.9	
C[C@@]12CCC3[C@@](CC[C@@H]4[C@](C)(C(=O)O)CCC[C@@]34C)(CC1=O)C2 (stereo partly drawn)	11.5	
CN1CCN(C(=O)c2nc3ccc(Cl)cc3[nH]2)CC1	16.2	
O=c1c(-c2ccccc2)c1-c1ccccc1	68.4	
CN1CCN(c2ccc(-c3cccc(CN4CCOCC4)c3)cc2NC(=O)c2c[nH]c(=O)cc2C(F)(F)F)CC1	19.4	

Compound	inhibition [1] [%]	inhibition [2] [%]
C=CC(=O)Nc1cc2c(Nc3ccc(F)c(Cl)c3)ncnc2cc1OCCCN1CCOCC1	9.13	
Cc1cc(C)c(N(Cc2ccccc2)S(=O)(=O)c2ccc(OCCNC(=O)c3cc4ccccc4o3)cc2)c(C(=O)NO)c1	71.8	
O=c1oc2cc(O)ccc2s1	15.3	
CC(C)C(C(=O)Nc1nccs1)c1ccc(Cl)cc1 (stereo not drawn)	10.4	
Cc1cccc(C)c1NC(=O)CC12CCCN1CCC2	-8.45	
COc1cc(N)cn[n+]1-c1ccccc1	15.3	
CC(C)C[C@H](NC(=O)[C@@H](Cc1c[nH]c2ccccc12)NC(=O)[C@H](Cc1ccc(O)cc1)NC(=O)[C@H](CO)NC(=O)[C@H](Cc1c[nH]c2ccccc12)NC(=O)[C@H](Cc1c[nH]cn1)NC(=O)[C@@H]1CCC(=O)N1)C(=O)N[C@@H](CCCNC(=N)N)C(=O)N1CCC[C@H]1C(=O)NCC(N)=O	-2.71	
CCCCCCCCOc1ccccc1C(=O)Nc1ccc(C(=O)OCC[N+](C)(CC)CC)cc1	-3.51	
O=C(O)c1cc2occc2[nH]1	21.7	
NC(=O)N/N=C/c1ccc(Oc2ccc(F)cc2)cc1	2.96	
O=c1c(O)c(-c2ccc(O)cc2)oc2cc(O)cc(O)c12	98.8	
COc1ccc(N(C)c2nc(C)nc3ccccc23)cc1	-1.78	
O=C(Nc1ccc(Cl)nc1)c1ccc(Cl)cc1	27.1	
O=C(O)CNC(=O)c1nc(Cl)c2ccccc2c1O	-6.14	
CC(C)C(=O)c1ccc(O)c(O)c1	-4.84	
FC(F)c1nc2ccccc2n1-c1nc(N2CCOCC2)nc(N2CCOCC2)n1	29.1	
CCC(C)(C)c1ccc(CC(C)CN2C[C@@H](C)O[C@@H](C)C2)cc1 (stereo partly drawn)	-1.12	
O=c1n(CC2CO2)c(=O)n(CC2CO2)c(=O)n1CC1CO1 (stereo not drawn)	21.5	
NC(=O)c1cccnc1	2.11	
CO/N=C(/C(=O)N[C@@H]1C(=O)N2C(C(=O)O)=C(CSc3nc(=O)c(O)nn3C)CS[C@H]12)c1csc(N)n1	-3.44	
CCN(CC)C(C)CN1c2ccccc2Sc2ccccc21 (stereo not drawn)	11.7	
O=C(Nc1ccc(C(=O)O)c(O)c1)c1ccccc1	68.6	

Compound	inhibition [1] [%]	inhibition [2] [%]
O=C1c2ccccc2C(=O)C1c1ccccc1	7.2	
Cc1nc2n(c(=O)c1CCN1CCC(c3noc4cc(F)ccc34)CC1)CCCC2O (stereo not drawn)	-9.07	
CC1(C)S[C@@H]2[C@H](/N=C/N3CCCCCC3)C(=O)N2[C@H]1C(=O)O	7.48	
CCCCN1CCCC1CNC(=O)c1cc(C#N)c2ccccc2c1OC (stereo not drawn)	6.77	
Cc1cn(C[C@H](N)C(=O)O)c(=O)n(Cc2ccsc2C(=O)O)c1=O	14.3	
Cc1cccc(C#Cc2ccccc2)n1	101	
c1ccc2cc(C3=NCCN3)ncc2c1	3.66	
COc1cc(C=O)c([N+](=O)[O-])cc1OC	11.8	
CN1CCc2c(c3ccccc3n2Cc2ccc(C(=O)NO)cc2)C1	101	
NC(=O)Nc1cc(-c2cccc(F)c2)sc1C(=O)N[C@H]1CCCNC1	8.78	
CC[C@@H]1C[C@H](N(Cc2cc(C(F)(F)F)cc(C(F)(F)F)c2)C(C)=O)c2cc(C(F)(F)F)ccc2N1C(=O)OC(C)C	3.27	
COc1ccc(/C=C\c2cc(OC)c(OC)c(OC)c2)cc1O	14.7	
CC[N+](CC)(CC)CCC(O)(c1ccccc1)C1CCCCC1 (stereo not drawn)	43.5	
Nc1nc(=O)c2c([nH]1)NC[C@H](CNc1ccc(C(=O)N[C@@H](CCC(=O)O)C(=O)O)cc1)N2C=O	3.47	
CN1CCN(C2=Cc3ccccc3Oc3ccc(Cl)cc32)CC1	2.47	
C#Cc1cccc(Nc2ncnc3cc(OC)c(OCCCCCCC(=O)NO)cc23)c1	101	
C[C@@H]1CCCN1CCc1cc2cc(-c3ccc(C#N)cc3)ccc2o1	25.1	
CC(=O)N(O)C/C=C/c1cccc(Oc2ccccc2)c1	9.26	
CCN(Cc1ccccc1)C(=O)Cn1c(=O)n(C)c2cnc(-c3ccccc3)nc21	31.2	
COC(=O)/C=C/c1cc(O)ccc1O	28.1	
CN(C)CCN(Cc1cccs1)c1ccccn1	11.5	
CCCC(=O)Nc1cccc(NC(=O)c2ccccc2Br)c1	21	

Compound	inhibition [1] [%]	inhibition [2] [%]
CC(C)C[C@H](NC(=O)[C@H](CCc1ccccc1)NC(=O)CN1CCOCC1)C(=O)N[C@@H](Cc1ccccc1)C(=O)N[C@@H](CC(C)C)C(=O)[C@@]1(C)CO1	0.65	
O=C(Nc1ccccc1-c1cn2c(CN3CCNCC3)csc2n1)c1cnc2ccccc2n1	55.6	
COc1ccc(-n2c(C)c([N+](=O)[O-])c3ccc(O)cc32)cc1	12.7	
O=[N+]([O-])c1cnc(Sc2nnc(O)n2-c2ccc3c(c2)OCCO3)s1	11.2	
CC(C)c1ccc2oc3nc(N)c(C(=O)O)cc3c(=O)c2c1	98.2	
NS(=O)(=O)c1cc(C(=O)O)cc(N2CCCC2)c1Oc1ccccc1	1.91	
COc1ccc2c(c1)-c1nn(CCCN(C)C)c3ccc([N+](=O)[O-])c(c13)N2	9.03	
CCCCn1ccc(N2CCC(c3ccccc3)CC2)c(Cl)c1=O	59.9	
C=CC(C)(C)c1cc(/C=C/C(=O)c2ccc(O)cc2)c(OC)cc1O	75.1	
CCCCCCOc1ccccc1C(N)=O	93.3	
CC(=O)/N=c1/sc(S(N)(=O)=O)nn1C	-2.26	
CCCC1(CCC)CCC2(CCN(CCCN(CC)CC)C2)CC1	-1.4	
O=C(O)c1cc(C(=O)O)c(C(=O)N(Cc2cccc(Oc3ccccc3)c2)[C@H]2CCCc3ccccc32)cc1C(=O)O	7.63	
O=C(NO)c1ccc(O)c(O)c1	87.6	
N#Cc1cccc(C(=O)Nc2cc(-c3ccccc3)nn2-c2ccccc2)c1	70	
CCOC1O[C@H]([C@@H](COCc2ccccc2)OCc2ccccc2)[C@H](OCc2ccccc2)[C@H]1O (stereo partly drawn)	29.1	
Cc1nnsc1C(=O)Nc1ccc(-n2nc(C(F)(F)F)cc2C(F)(F)F)cc1	8.76	
CNC(=O)c1ccc2cc(C3(O)CCn4cncc43)ccc2c1 (stereo not drawn)	25.9	
CC(=O)/N=c1/[nH]c(C)c(-c2ccc(Cl)c(S(=O)(=O)NCCO)c2)s1	23.4	
N=C(N)NCCCC(NC(=O)C1CCCN1C(=O)C1CSSCCC(=O)NC(Cc2ccc(O)cc2)C(=O)NC(Cc2ccccc2)C(=O)NC(CCC(N)=O)C(=O)NC(CC(N)=O)C(=O)N1)C(=O)NCC(N)=O (stereo not drawn)	12.1	
